Compound activity as filed in PubChem BioAssay.
Most compounds without a hit are left out; they make up all but 2.5% or so of the library.
ASK1 primary: ASK1 kinase inhibitors, primary screen, biochemical, AlphaScreen; Mitogen-activated protein kinase kinase kinase 5 (Homo sapiens), Q99683; AlphaScreen MKK6 phosphorylation by ASK1, luminescence; inhibition, % at 7.44 µM; 22,000 tested, 0.99% active; in the data active = inhibition above about 35%
ULK1 primary: ULK1 kinase inhibitors, primary screen, biochemical, AlphaScreen | Serine/threonine-protein kinase ULK1 (Homo sapiens), O75385 | AlphaScreen Atg13 phosphorylation by ULK1, luminescence | inhibition, % at 5.96 µM | 30,000 tested, 1.9% active; in the data active = inhibition above about 43%
Target sequence (O75385 whole entry, looked up): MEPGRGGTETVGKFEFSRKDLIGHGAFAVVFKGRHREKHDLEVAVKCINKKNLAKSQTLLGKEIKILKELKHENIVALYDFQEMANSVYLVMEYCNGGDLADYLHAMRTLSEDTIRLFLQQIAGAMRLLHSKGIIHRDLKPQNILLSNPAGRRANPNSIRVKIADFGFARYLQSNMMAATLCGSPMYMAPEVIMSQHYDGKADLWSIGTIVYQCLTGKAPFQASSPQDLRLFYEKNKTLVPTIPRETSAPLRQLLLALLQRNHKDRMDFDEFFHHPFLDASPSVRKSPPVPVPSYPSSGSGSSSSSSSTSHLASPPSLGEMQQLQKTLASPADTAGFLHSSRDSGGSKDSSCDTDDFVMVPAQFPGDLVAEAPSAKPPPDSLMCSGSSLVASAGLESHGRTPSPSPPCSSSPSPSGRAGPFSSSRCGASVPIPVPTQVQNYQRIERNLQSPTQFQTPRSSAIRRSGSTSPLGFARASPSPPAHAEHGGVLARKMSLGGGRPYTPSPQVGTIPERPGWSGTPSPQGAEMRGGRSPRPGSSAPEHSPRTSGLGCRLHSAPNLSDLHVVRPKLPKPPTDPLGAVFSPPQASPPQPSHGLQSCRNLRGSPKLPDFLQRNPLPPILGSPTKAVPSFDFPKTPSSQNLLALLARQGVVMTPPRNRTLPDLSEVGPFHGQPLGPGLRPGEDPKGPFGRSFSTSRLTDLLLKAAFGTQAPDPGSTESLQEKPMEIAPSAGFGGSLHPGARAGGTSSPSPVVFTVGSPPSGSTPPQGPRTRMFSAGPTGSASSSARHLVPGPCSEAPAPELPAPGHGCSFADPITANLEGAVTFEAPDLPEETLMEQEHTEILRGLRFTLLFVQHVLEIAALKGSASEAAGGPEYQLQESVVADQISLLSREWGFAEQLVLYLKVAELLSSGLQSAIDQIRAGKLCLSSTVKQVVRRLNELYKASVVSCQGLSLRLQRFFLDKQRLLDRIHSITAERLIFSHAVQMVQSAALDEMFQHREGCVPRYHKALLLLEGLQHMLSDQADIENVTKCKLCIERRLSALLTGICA
Each line names hits and unclear results; the compound was inactive in the other large screens; ! = a repeat was not active.

Fc1cc(-c2nc(Nc3cccc(CN4CCCC4)c3)ncc2F)cc(N2CCOCC2)c1	ULK1 primary 70.0
O=C(c1cccc(Nc2ccc3[nH]ncc3c2)n1)N1CCOCC1	ULK1 primary 48
COc1cc(Nc2nc(Nc3cccnc3)nc3nc[nH]c23)cc(OC)c1OC	none
CC(C)n1c(Nc2cccnc2)nc2c(NCc3ccccc3)ncnc21	none
COc1cccc(CNC(=O)c2c(C)nc3ccc(-c4ccc5nc(C)c(C(=O)NCc6cccc(OC)c6)n5c4)cn23)c1	ASK1 primary 41.9
O=C1CCCN1CCn1cnc2c(NCCN3CCOCC3)nc(Nc3cnccn3)nc21	none
CNS(=O)(=O)c1ccccc1Nc1cc(Nc2ccccc2S(=O)(=O)NC)c(C(F)(F)F)cn1	none
CNC(=O)c1ccccc1Nc1cc(Nc2ccc(N3CCS(=O)(=O)CC3)cc2OC)ncc1C#N	ULK1 primary 81
COc1cc(Nc2ccnc(-c3ccc(C(=O)NC4CC4)cc3)n2)cc(OC)c1OC	ULK1 primary 45
O=C(O)c1c(Cl)c(Cl)c(Cl)c(Cl)c1-c1c2cc(I)c(=O)c(I)c-2oc2c(I)c(O)c(I)cc12	ULK1 primary 45 (no result: ASK1 primary)
Cc1[nH]c(=S)sc1CC(=O)Nc1cnn(-c2cccc(C(=O)Nc3ccc(N4CCOCC4)cc3)c2)c1	none
Cc1cnc(-c2ccccc2)nc1Nc1ccc(N2CCOCC2)cc1	none
O=C1CCCN1CCCNc1nc(NCCCN2CCCC2=O)c2[nH]cnc2n1	none
CNC(=O)c1ccccc1Nc1cc(Nc2ccc(N3CCSCC3)cc2OC)ncc1C#N	ULK1 primary 86
CC(=O)Nc1ccc(NC(=O)c2ccnc(Nc3ccc(-n4ccnc4)cc3)c2)cc1	none
COc1ccc(CCNc2nc(N3CCCC3CO)nc3c2ncn3Cc2ccc(C(F)(F)F)cc2)cc1 (configuration not stated)	none
O=C(Nc1nc2ccccc2n1Cc1ccccc1)C(F)F	none (no result: ASK1 primary)
O=C(Nc1ccc2nc(-c3ccco3)c(-c3ccco3)nc2c1)N1CCCC1	ULK1 primary 67.5 (no result: ASK1 primary)
O=c1ccc(-c2ccco2)cn1Cc1ccc(F)cc1F	none (no result: ASK1 primary)
c1ccc(OCCNc2ccnc(NCCN3CCOCC3)n2)cc1	none
CCN(CC)C(=O)C1CCCN(c2nc(NCc3cccnc3)c3cc(OC)c(OC)cc3n2)C1 (configuration not stated)	none
Cc1cnc(Nc2ccc(N3CCNCC3)cc2)cc1Nc1ccccc1C(N)=O	ULK1 primary 94
COc1cc(Nc2cc(C)nc(-c3c(C)nn(C)c3C)n2)cc(OC)c1OC	none
CC(C)n1cnc2c(NCCCN3CCCC3=O)nc(Nc3ccc(N4CCOCC4)cc3)nc21	none
COc1ccc(-c2nc(NCCN3CCOCC3)c3[nH]cnc3n2)cn1	none
CN(C)CCNC(=O)c1ccc2c(c1)CC(c1nc3ncc(-c4ccnc(N)n4)cc3[nH]1)CO2 (configuration not stated)	none
c1ccc(CN2CCC(Nc3ncnc4nc(Nc5cnccn5)[nH]c34)CC2)cc1	none
CC(C)n1cnc2c(Nc3ccc4c(c3)OCO4)nc(NC3CCC(O)CC3)nc21 (configuration not stated)	none
NC(=O)c1cnccc1Nc1ccnc(Nc2ccc(N3CCOCC3)cc2)c1	ULK1 primary 44
Cc1ncn(-c2ccc(Nc3ncc4cccc(-c5cccc(F)c5)c4n3)cc2)n1	none
c1ccc(CN2CCC(Nc3nc(Nc4ccncn4)nc4c3ncn4-c3ccccc3)CC2)cc1	none
Cn1c(Nc2nc(NC3CCN(Cc4ccccc4)CC3)c3ncn(-c4ccsc4)c3n2)nc2ccccc21	none
O=C(O)c1ccc(OCCN2CCCCC2)cc1	none (no result: ASK1 primary)
c1ccc2c(Nc3nc(NCc4nc5ccccc5[nH]4)c4[nH]cnc4n3)nccc2c1	none
c1cc(Nc2ccc(N3CCOCC3)cc2)nc(-c2ccc(N3CCOCC3)nc2)n1	ULK1 primary 60
CC(=O)Nc1ccc(Nc2nc(-c3ccc(C(N)=O)cc3)nc3c2ncn3C(C)C)cc1	ULK1 primary 75
CNC(=O)c1cc(F)ccc1Nc1cc(Nc2ccc3c(c2)CC(=O)N3)ncc1C(F)(F)F	ULK1 primary 66
COc1cc(Nc2nc(Nc3nccc4ccccc34)nc3nc[nH]c23)cc(OC)c1OC	none
N#Cc1cc(-c2ccnc(Nc3cccc(CN4CCCCC4)c3)n2)cc(N2CCOCC2)c1	ULK1 primary 79
COc1cc(Nc2nc(NCc3ccccc3)c3[nH]cnc3n2)cc(OC)c1OC	ULK1 primary 67.4
CNC(=O)c1ccccc1Nc1cc(Nc2ccc3c(c2)CC(=O)N3C)ncc1C(F)(F)F	ULK1 primary 84
CC(=O)Nc1ccc(Nc2nc(Nc3ccncc3)nc3c2ncn3-c2ccccc2)cc1	none
CNC(=O)c1ccncc1Nc1cc(Nc2ccc3c(c2)CC(=O)N3)ncc1C(F)(F)F	ULK1 primary 56
O=C(Cc1ccc2c(c1)OCO2)Nc1cc(Nc2ccccc2-c2ncn[nH]2)c(F)cn1	none
COc1cc(NC(=O)c2ccnc(N3CCCC3CO)c2)cc(OC)c1OC (configuration not stated)	none
CCN(CC)C(=O)C1CCCN(c2ncc(C)c(Nc3ccccc3)n2)C1 (configuration not stated)	none
CC(C)n1cnc2c(Nc3ccc(N4CCOCC4)cc3)nc(-c3ccc(C(N)=O)cc3)nc21	ULK1 primary 63
CN1CCN(C(=O)c2ccc(-c3cccc(C(=O)NCc4cccnc4)n3)cc2)CC1	none
Fc1cc(-c2nc(Nc3ccc(CN4CCCCC4)cc3)ncc2F)cc(N2CCOCC2)c1	ULK1 primary 44
NC1CCC(C(=O)Nc2ccc3[nH]ncc3c2)CC1 (configuration not stated)	ULK1 primary 55!
CC(C)n1c(-c2cccs2)nc2c(NCc3ccccc3)ncnc21	none
O=C(c1cc(Nc2ccc3[nH]ncc3c2)ccn1)N1CCOCC1	none
CC(=O)Nc1ccc(Nc2nc(Nc3ccc(N4CCOCC4)cc3)nc3c2ncn3C2CCCCC2)cc1	ULK1 primary 48.0
NC(=O)c1cccnc1	none (no result: ASK1 primary)
Cc1cc(Nc2nccc(-c3cc(C#N)cc(N4CCOCC4)c3)n2)ccc1N1CCOCC1	none
O=C(Nc1ccc(N2CCOCC2)cc1)c1ccnc(N2CCOCC2)c1	none
Cn1cnnc1-c1ccc(Nc2nccc(-c3cncc(N4CCOCC4)c3)n2)cc1	ULK1 primary 58
CN(C)c1cccc(Nc2nc(NCCOc3ccccc3)c3[nH]cnc3n2)c1	none
CC(=O)Nc1ccc(Nc2nc(-c3cccc(N)c3)nc3c2ncn3C(C)C)cc1	none
C/C=C(\CC(NC)c1ccccc1)C[Si](C)(C)C (configuration not stated)	none
CC(=O)Nc1ccc(Nc2cc(C)nc(N3CCc4ccccc4C3)n2)cc1	none
O=C(NCCN1CCOCC1)c1csc(N2CCc3ccccc3C2)n1	none
c1cc(OCCN2CCCCC2)cc(-c2n[nH]c3ccc(-c4ncn[nH]4)cc23)c1	ULK1 primary 45
CC(=O)OC[C@H]1O[C@@H](OC(C)=O)[C@H](OC(C)=O)[C@@H]1OC(C)=O	none (no result: ASK1 primary)
CNC(=O)c1ccccc1Nc1cc(Nc2ccc3c(c2)CC(=O)N3)ncc1C(F)(F)F	ULK1 primary 73
Fc1cc(-c2ccnc(Nc3cccc(CN4CCOCC4)c3)n2)cc(N2CCOCC2)c1	none
CCCN(C1CCN(C)CC1)S(=O)(=O)c1ccc(N)cc1	none (no result: ASK1 primary)
CNC(=O)c1cc(F)ccc1Nc1cc(Nc2ccc(NC(C)=O)cc2)ncc1C(F)(F)F	ULK1 primary 79
Cc1cnc(-c2ccc(N3CCOCC3)nc2)nc1Nc1ccccc1	ULK1 primary 44
O=C(C(O)c1ccc(Br)cc1)N1CCC(Oc2ccc3[nH]ncc3c2)CC1 (configuration not stated)	none
C=CCN(CC=C)C(=O)c1ccc(Cl)cc1[N+](=O)[O-]	none (no result: ASK1 primary)
Clc1nc(NC2CC2)c2ncn(C3CCCCC3)c2n1	none
